Screens from PubChem.
gsp agonist: activates gsp, the McCune-Albright syndrome mutation; gsp mutant cells, cAMP HTRF, 30 min; Potency, µM (series often up to 76.9 µM), inactives show top-dose activation (cAMP increase), actives largely listed as activators; actives 0.13% (n = 340,000); active means well fitted activation curve with a large enough effect; inconclusive means small, poorly fitted or top-dose-only effect, or another doubt; inactive means no such curve, though single readings can be large or run the other way; cell line not stated here;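 further: phosphodiesterase inhibitor Ro 20-1724 added with compounds to block cAMP breakdown; potency means the concentration at half of the fitted maximal effect; nearly all actives have a fitted effect of over 60% in size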
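Cells in DMEM/10% FBS with G418 were pretreated with compounds in DMSO plus […] (300 uM stock) for 30 min at 37C. cAMP was measured by HTRF (cAMP-d2 plus anti-cAMP antibody-K) after 30 min at room temperature.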
CCT modulator: modulators of cytosolic chaperonin (CCT/TRiC) activity; purified chaperonin ATPase assay, HTRF ADP detection, 30 min; activity change, % (concentration not given with the values), hits read low; actives 0.3% (n = 360,000); AID 651819; in the data active means activity change below about -30%; further: on the % scale 0 is the no-effect control and ±100 the full control effect
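Nucleotide hydrolysis assay: TRiC at 20–40 nM final (set by batch activity) with 10 uM ATP, 30 min at 37 °C, in presence of 76 uM compound. Detection by competitive ADP HTRF, 30 min ambient.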
RXFP1 antagonist: antagonists of human relaxin receptor RXFP1 | Q9HBX9 | HEK293-RXFP1, relaxin-stimulated cAMP HTRF, 30 min; stronger effect = lower value | activity change, negative = inhibition, % at 57.5 µM | actives 0.59% (n = 350,000);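 active means activity change of -60% or lower, but not beyond a set lower limit; inconclusive means change between -60% and -40%, or beyond the set limit; inactive means change above -40%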; further: on the % scale 0 is the no-effect control and ±100 the full control effect
Target sequence (Q9HBX9 whole entry, looked up): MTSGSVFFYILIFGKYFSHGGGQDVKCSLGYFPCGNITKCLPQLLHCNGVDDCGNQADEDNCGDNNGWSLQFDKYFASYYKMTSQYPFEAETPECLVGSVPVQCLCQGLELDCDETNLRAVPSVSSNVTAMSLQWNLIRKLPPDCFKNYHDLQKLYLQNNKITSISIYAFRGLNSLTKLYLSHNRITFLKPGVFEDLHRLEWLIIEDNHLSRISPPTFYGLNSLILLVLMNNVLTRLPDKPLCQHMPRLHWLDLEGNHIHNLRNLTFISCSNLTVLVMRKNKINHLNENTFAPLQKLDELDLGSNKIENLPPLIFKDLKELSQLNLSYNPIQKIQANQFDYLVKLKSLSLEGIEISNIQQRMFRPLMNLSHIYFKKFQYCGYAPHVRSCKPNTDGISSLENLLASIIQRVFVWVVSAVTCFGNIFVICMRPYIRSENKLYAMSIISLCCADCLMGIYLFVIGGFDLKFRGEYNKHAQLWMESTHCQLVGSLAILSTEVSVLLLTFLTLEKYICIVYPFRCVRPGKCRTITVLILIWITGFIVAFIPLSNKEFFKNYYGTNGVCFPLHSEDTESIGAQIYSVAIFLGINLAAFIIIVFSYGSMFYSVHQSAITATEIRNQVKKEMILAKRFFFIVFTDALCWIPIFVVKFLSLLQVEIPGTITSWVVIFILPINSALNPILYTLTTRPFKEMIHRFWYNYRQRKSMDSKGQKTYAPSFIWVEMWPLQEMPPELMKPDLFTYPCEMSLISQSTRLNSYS
MmCpn inh: blocks the Methanococcus maripaludis chaperonin Mm-Cpn | purified Mm-Cpn ATPase, ADP Transcreener TR-FRET | Potency, µM (series often up to 76.9 µM), inactives show top-dose activity, negative = inhibition, hits mostly inhibitors | actives 0.031% (n = 330,000) | AID 504842; further: potency means the concentration at half of the fitted maximal effect; on the % scale 0 is the no-effect control and ±100 the full control effect; nearly all actives have a fitted effect of over 80% in size
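TR-FRET (320 nm excitation; 590 and 665 nm emission) reports ADP made from 10 uM ATP by 25 nM enzyme; compounds were preincubated 10 min, reaction run 30 min, both at 37°C.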
gsp antagonist: antagonists of gsp mutant (McCune-Albright syndrome). gsp-mutant cells, cAMP HTRF, 30 min. Potency, µM (series often up to 76.9 µM), for inactives: at the highest dose activity change, negative = inhibition, actives largely listed as inhibitors. actives 0.4% (n = 340,000). AID 624288; calls by dose curve; cell line not stated here;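 further: intracellular cAMP measured with PDE inhibitor Ro 20-1724 present during compound exposure; potency means the concentration at half of the fitted maximal effect; on the % scale 0 is the no-effect control and ±100 the full control effect; nearly all actives have a fitted effect of over 65% in size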
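HTRF cAMP read-out (cAMP-d2 plus anti-cAMP antibody-K in lysis buffer, 30 min RT). Before lysis, cells are exposed to compounds with […] for 30 min at 37C in DPBS containing Ca/Mg, BSA and Tween 20.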
RXFP1 agonist: RXFP1 (human) receptor agonism | Potency, µM (titrated, usually from 57.5 µM), inactives show at the top dose activation, hits mostly activators | Q9HBX9 | actives 0.3% (n = 370,000) | HEK293T-RXFP1 cAMP TR-FRET, 30 min; response scale: percent of porcine relaxin response, buffer zero; further: potency means the concentration at half of the fitted maximal effect; on the % scale 0 is the no-effect control and ±100 the full control effect; nearly all actives have a fitted effect of over 60% in size
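HEK293 cells stably expressing RXFP1, treated 30 min at 37C with compounds plus PDE4 inhibitor Ro 20174; cAMP measured by HTRF TR-FRET. Normalized to buffer and 29 nM porcine relaxin; EC50 by Hill fit.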
The depositor's hits bear a star; ? = inconclusive; / = no result given; [ ] = another dose, or the depositor's remark. Shown are actives, neighbours in structure and some others; about 1.2% of the full set was active somewhere. Unless noted, the call rests on the fitted dose curve; in most records, active means well fitted curve in the direction sought with a large enough effect; inconclusive means small, poorly fitted or top-dose-only effect, or another doubt; inactive means no such curve, though single readings can be large; an effect the other way counts as inactive or inconclusive.

SMILES	gsp agonist	CCT modulator	RXFP1 antagonist	MmCpn inh	gsp antagonist	RXFP1 agonist
COc1ccc(-n2c(-c3ccc(C)cc3)cc3c2CC(C)(C)CC3=O)c(OC)c1	/	/	-62*	/	/	4%
O=C(NCC(c1ccccc1)c1ccccc1)c1nn(-c2ccccc2Cl)nc1CO	/	/	-66*	/	/	1%
CS(=O)(=O)Nc1ccc(C2=NN(C(=O)C3CCCCC3)C(c3cccs3)C2)cc1 (stereo not given)	10%[15.4 µM]	-2	-21	-15%	25µM*	0%
CCn1nc(NC(=O)c2ccccn2)c2cc3cc(C)ccc3nc21	?	-6	-11	-3%	35µM*	0%
CN(CC(=O)Nc1cccc(F)c1)C(=O)CSc1ccc(Br)cc1	0%[15.4 µM]	-4	-72*	1%	-17%	0%
CCOC(=O)N1CCN(C(=O)CSc2ccc3nnc(CCNC(=O)c4ccccc4)n3n2)CC1	13µM*	-1	-6	3%	10%	?
C=CCc1ccccc1OCC(=O)NNC(=S)NCc1ccccc1	-20%	-34*	-20	3%	1%	-1%
CCCCCCCCCCCCCCCCCCNC(=O)OC1CCN(C(=O)OC[C@H](COC(=O)N(Cc2cccc[n+]2CC)C(=O)c2ccccc2OC)OC)CC1	/	/	-26	/	/	/
CCOc1ccc(-n2ccnc(SCC(=O)Nc3ccc(OC)cc3OC)c2=O)cc1	-2%	-1	-9	-22%	-3%	2%
OC1(c2ccccc2)CC(c2ccccc2)c2ccccc2O1 (stereo not given)	-4%	-3	-77*	/	?	/
Cc1ccccc1C(=O)Nc1ccc(C(=O)N2CCCC(O)c3cc(Cl)ccc32)c(C)c1 (stereo not given)	/	/	-19	/	/	/
CCn1c2ccccc2c2nnc(SCC(=O)NCc3cccs3)nc21	1%	-2	5	1%	-3%	5%
O=c1[nH]cnc2c1c(-c1ccccc1)cn2-c1ccccc1	6%	-1	-75*	1%	-15%	0%
COc1ccccc1OCCn1nnc2ccccc21	10%[15.4 µM]	-55*	13	1%	-6%	0%
CCOC(=O)C(Cc1ccccc1)NC(=O)CCc1nnc2ccc(N3CCOCC3)nn12 (stereo not given)	20µM*	-1	29	0%	5%	27%
O=C(C1CCC(CNS(=O)(=O)c2cccs2)CC1)N1CCN(c2ccc(F)cc2)CC1 (stereo not given)	22%	-1	-8	-2%	35µM*	-3%
O=c1c2sc3ccccc3c2n(Cc2cccc(C(F)(F)F)c2)c(=O)n1-c1ccccc1	/	/	/	/	/	4%
Cn1c(N=Nc2ccc(N3CCOCC3)cc2)[n+](C)c2ccccc21	0%[15.4 µM]	1	-107*	-10%	?	-13%
CCC(C)NC(=O)c1ccc(-n2c(=S)[nH]c3ccccc3c2=O)cc1 (stereo not given)	-11%[15.4 µM]	-4	-105*	0%	6%	4%
Cc1ccc(OCC(=O)Nc2ccc(N3CCN(C(=O)c4ccco4)CC3)cc2)cc1C	1%[15.4 µM]	-2	-35	-3%	45µM*	-3%
CC(C)(CO)NS(=O)(=O)c1ccc2c(c1)C(=NO)c1cc(S(=O)(=O)NC(C)(C)CO)ccc1-2	7.1µM*	-1	-2	3%	5%	-1%
CN(C)S(=O)(=O)c1cccc(NC(=S)Nc2cccc3cnccc23)c1	19%	-1	-71*	-1%	-13%	-5%
Oc1ccc(C=NNC(=S)Nc2ccc(F)cc2)c(O)c1	?	0	-64*	/	-7%	/
COc1cc(NC(=O)c2cc(Cl)ccc2Cl)ccc1NC(=O)c1cc2ccccc2o1	/	/	/	/	/	1%
N#CCCSc1ncnc2c1oc1ccccc12	-2%	3	10	-18%	44%	14µM*
CCOc1ccc(CCNC(=O)CCCc2nnc3n(CC)c(=O)c4sccc4n23)cc1	/	/	2	/	/	17%
Cc1ccc(OCCSc2nnc(-c3cccs3)n2C)cc1	-18%	-2	-5	-1%	-16%	-5%
COc1ccc(NC(=O)Cn2c(=O)n(-c3cc(C)cc(C)c3)c(=O)c3oc4ccccc4c32)cc1OC	/	/	1	/	/	1%
Cc1cc(C(=O)O)ccc1NCc1cccnc1	12%[15.4 µM]	-4	-3	0%	1%	-2%
